Assay results: PubChem BioAssay (EPA / NIEHS)
Active and inactive are the calls of the source. Rule for the calls: active = hit-call score of the fitted dose curve at least 0.9, where 1 is the maximum; inactive = score below 0.9.

Tested on: not listed separately
Experiment: ATG_GLI_CIS: Attagene CIS-FACTORIAL HepG2 Assay for human Zinc Finger Protein GLI1 (AID 2282945)
Details: HepG2, Attagene cis-factorial reporter mRNA, GLI element; actives raise or lower the signal
Procedure, shortened: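 Bidirectional curve fits relative to DMSO, using reporter mRNA levels from RT-PCR plus capillary electrophoresis. Cells were HepG2 transiently carrying cis-regulated reporter constructs, harvested 24 h after dosing.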

| SMILES | outcome |
| --- | --- |
| CN(C)N=O | inactive |
| Cc1ccc(N)cc1Cl | inactive |
| CC(C)(OO)c1ccccc1 | inactive |
| CC(C)(C)c1cc(O)ccc1O | inactive |
| COP(=S)(OC)Oc1ccc(Sc2ccc(OP(=S)(OC)OC)cc2)cc1 | inactive |
| O=[N+]([O-])c1ccc(O)c([N+](=O)[O-])c1 | inactive |
| CC1(C)CCC(Cc2ccc(Cl)cc2)C1(O)Cn1cncn1 (stereo unspecified) | inactive |
| ClCc1ccccn1 | inactive |
| O=C(Cl)c1ccc(Cl)cc1 | inactive |
| Oc1ccc(-c2ccccc2)cc1 | inactive |
| ClC1(Cl)C2(Cl)C3(Cl)C4(Cl)C(Cl)(Cl)C5(Cl)C3(Cl)C1(Cl)C5(Cl)C24Cl (stereo unspecified) | inactive |
| Nc1ccc(N=Nc2ccc(-c3ccc(N=Nc4c(S(=O)(=O)O)cc5cc(S(=O)(=O)O)c(N=Nc6ccccc6)c(O)c5c4N)cc3)cc2)c(N)c1 | inactive |
| Cc1ccccc1N | inactive |
| CC(=[OH+])/C=C(/C)[O-].CC(=[OH+])/C=C(/C)[O-].CC(=[OH+])/C=C(/C)[O-].[Fe] | inactive |
| Fc1ccc(C2(Cn3cncn3)OC2c2ccccc2Cl)cc1 (stereo unspecified) | inactive |
| C=C(C)C(=O)[O][Sn]([CH2]CCC)([CH2]CCC)[CH2]CCC | inactive |
| CCC(C)c1cccc(C(C)CC)c1O (stereo unspecified) | inactive |
| O=C/C=C/c1ccccc1 | inactive |
| COP(=S)(OC)Oc1c(Cl)cc(C)cc1Cl | inactive |

Molecular target: Bile acid receptor (Homo sapiens) (UniProt Q96RI1)
Experiment: ATG_IR1_CIS: Attagene CIS-FACTORIAL HepG2 Assay for human Nuclear Receptor Subfamily 1 Group H Member 4 (NR1H4), IR1 submotif (AID 2282946)
Details: IR1 reporter transcription, actives raise or lower the signal
Procedure, shortened: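 Cells (human HepG2) carry transiently transfected cis-promoter reporter transcription units. Compounds are incubated 24 h, total RNA is reverse-transcribed and amplified, and labelled fragments are resolved by capillary electrophoresis. Curves use DMSO as baseline.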

Sequence of Bile acid receptor (Homo sapiens) (Q96RI1 whole entry, looked up): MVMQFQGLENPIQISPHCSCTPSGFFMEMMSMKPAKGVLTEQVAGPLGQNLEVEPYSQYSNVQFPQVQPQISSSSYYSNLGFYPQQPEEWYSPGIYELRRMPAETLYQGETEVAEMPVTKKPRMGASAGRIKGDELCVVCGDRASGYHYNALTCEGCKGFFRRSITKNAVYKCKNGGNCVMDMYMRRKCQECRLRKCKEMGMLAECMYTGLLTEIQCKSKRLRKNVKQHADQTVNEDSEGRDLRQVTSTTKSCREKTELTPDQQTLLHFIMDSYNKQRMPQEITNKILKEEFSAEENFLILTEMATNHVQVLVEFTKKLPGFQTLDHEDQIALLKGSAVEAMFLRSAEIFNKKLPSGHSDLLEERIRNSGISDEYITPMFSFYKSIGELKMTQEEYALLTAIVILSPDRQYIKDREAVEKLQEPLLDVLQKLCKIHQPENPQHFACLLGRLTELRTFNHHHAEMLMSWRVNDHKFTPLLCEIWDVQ

| SMILES | outcome | AC50 |
| --- | --- | --- |
| CN(C)N=O | inactive |  |
| Oc1cccc2cccnc12 | inactive |  |
| O=C(O)C(F)(F)C(F)(F)C(F)(F)C(F)(F)C(F)(F)C(F)(F)C(F)(F)C(F)(F)C(F)(F)C(F)(F)F | inactive |  |
| CC(C)(OO)c1ccccc1 | inactive |  |
| CC(C)(C)c1cc(O)ccc1O | inactive |  |
| CC1(C)CCC(Cc2ccc(Cl)cc2)C1(O)Cn1cncn1 (stereo unspecified) | inactive |  |
| COC[C@H](C)N(C(=O)CCl)c1c(C)csc1C | inactive |  |
| CCCCP(CCCC)CCCC | inactive |  |
| O=C(Cl)c1ccc(Cl)cc1 | inactive |  |
| Oc1ccc(-c2ccccc2)cc1 | inactive |  |
| CC(C)c1ccc(CO)cc1 | inactive |  |
| ClC1(Cl)C2(Cl)C3(Cl)C4(Cl)C(Cl)(Cl)C5(Cl)C3(Cl)C1(Cl)C5(Cl)C24Cl (stereo unspecified) | inactive |  |
| CC(=[OH+])/C=C(/C)[O-].CC(=[OH+])/C=C(/C)[O-].CC(=[OH+])/C=C(/C)[O-].[Fe] | inactive |  |
| Fc1ccc(C2(Cn3cncn3)OC2c2ccccc2Cl)cc1 (stereo unspecified) | inactive |  |
| O=[N+]([O-])c1c(Cl)c(Cl)cc(Cl)c1Cl | inactive |  |
| C=C(C)C(=O)[O][Sn]([CH2]CCC)([CH2]CCC)[CH2]CCC |  | 11.2 nM (active) |
| CCC(C)c1cccc(C(C)CC)c1O (stereo unspecified) | inactive |  |
